About 79,000 compounds went through this panel and 15% of them were active in at least one assay; those are over-represented in the sample as a whole. Calls of active or inactive are those of the source. Rule as the data show it: active = growth inhibition above about 70%; inactive = the rest.
Legend:
[1] = NCI Yeast Anticancer Drug Screen. Data for the rad52 strain (AID 147);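 also: 0% = growth of vehicle-treated control cultures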; conditions: S. cerevisiae rad52 mutant growth inhibition, active compounds read high
Procedure, shortened: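 Inhibition of yeast growth, referenced to vehicle controls, was the measured output for a strain with defective DNA damage repair.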

[2] = NCI Yeast Anticancer Drug Screen. Data for the wt1 strain (AID 149);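 also: 0% = growth of vehicle-treated wt1 cultures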; conditions: S. cerevisiae wt1 strain (SPY 50644) growth inhibition, active compounds read high
Procedure, shortened: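 Using yeast strain wt1, compound-induced growth inhibition was determined against vehicle-treated cultures.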

[3] = NCI Yeast Anticancer Drug Screen. Data for the rad50EPP+ strain (AID 151);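 also: 0% = growth of vehicle-treated control cultures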; conditions: S. cerevisiae rad50 mutant strain, active compounds read high
Procedure, shortened: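 Genetically defined yeast (rad50EPP+, DNA damage repair alteration) is grown with compound, and inhibition of growth is expressed relative to vehicle-treated controls.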

[4] = NCI Yeast Anticancer Drug Screen. Data for the mgt1 strain (AID 153); conditions: S. cerevisiae mgt1 mutant growth inhibition, active compounds read high
Procedure, shortened: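 In the mgt1 strain, test compounds were added and growth inhibition was determined relative to vehicle-treated controls.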

[5] = NCI Yeast Anticancer Drug Screen. Data for the rad50 strain (AID 155);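 also: 0% = growth of vehicle-only cultures of the same strain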; conditions: S. cerevisiae rad50 strain growth inhibition, active compounds read high
Procedure, shortened: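 Relative growth inhibition (compound vs vehicle) was measured in yeast with a defined repair-gene alteration.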

[6] = NCI Yeast Anticancer Drug Screen. Data for the mec2-1 strain (AID 157); conditions: S. cerevisiae mec2-1 strain, active compounds read high
Procedure, shortened: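 Each compound was tested on mec2-1 yeast, a strain altered in DNA damage repair or cell cycle control. Growth inhibition is reported relative to vehicle.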

[7] = NCI Yeast Anticancer Drug Screen. Data for the rad14 strain (AID 159);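 also: 0% = growth of vehicle-treated control cultures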; conditions: S. cerevisiae rad14 strain growth inhibition, active compounds read high
Procedure, shortened: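 Screen for anticancer potential: a yeast strain altered in DNA damage repair is grown with compound, and reduced growth is quantified against vehicle controls.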

[8] = NCI Yeast Anticancer Drug Screen. Data for the sgs1 mgt1 strain (AID 161);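 also: 0% = growth of cultures given vehicle only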; conditions: S. cerevisiae sgs1 mgt1 strain, active compounds read high
Procedure, shortened: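 Mutant yeast exposed to compound; growth scored against vehicle-only wells.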

[9] = NCI Yeast Anticancer Drug Screen. Data for the CLN2oe strain (AID 163);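 also: 0% = growth of vehicle-only control cultures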; conditions: S. cerevisiae CLN2oe strain, active compounds read high
Procedure, shortened: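 First, the altered yeast strain was treated with each compound; second, its growth was measured; finally, inhibition was derived by comparison with vehicle controls.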

[10] = NCI Yeast Anticancer Drug Screen. Data for the cln2 rad14 strain (AID 165);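 also: 0% = growth equal to vehicle treated cultures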; conditions: S. cerevisiae cln2 rad14 strain, active compounds read high
Procedure, shortened: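 Test compounds were added to cln2 rad14 yeast cultures; inhibition of growth was then determined by comparison with vehicle treatment.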

[11] = NCI Yeast Anticancer Drug Screen. Data for the bub3 strain (AID 167); conditions: S. cerevisiae bub3 mutant strain, active compounds read high
Procedure, shortened: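 Screening used yeast with an engineered genetic alteration affecting cell cycle control. Compound-exposed cultures were compared with vehicle cultures, and reduced growth was taken as inhibition.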

[12] = NCI Yeast Anticancer Drug Screen. Data for the wt2 strain (AID 169);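 also: 0% = growth of vehicle-treated yeast cultures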; conditions: S. cerevisiae wt2 strain growth inhibition, active compounds read high
Procedure, shortened: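 The panel's yeast strains carry defined changes in DNA repair or cell cycle genes. Each strain is grown with compound, and growth loss is scored relative to vehicle.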

[13] = NCI Yeast Anticancer Drug Screen. Data for the mlh1 strain (AID 171);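 also: 0% = growth of vehicle-treated control cultures of the same strain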; conditions: S. cerevisiae mlh1 strain growth inhibition, active compounds read high
Procedure, shortened: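 Inhibition values reflect reduced yeast growth in the presence of compound, referenced to vehicle controls, using a strain chosen for its alteration in DNA repair or cell cycle control.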

[14] = NCI Yeast Anticancer Drug Screen. Data for the sgs1 strain (AID 173);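 also: 0% = growth of vehicle-only control cultures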; conditions: S. cerevisiae sgs1 mutant, active compounds read high
Procedure, shortened: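 Vehicle-treated cultures served as reference for growth inhibition of a yeast strain altered in DNA damage repair or cell cycle control after compound exposure.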

[15] = NCI Yeast Anticancer Drug Screen. Data for the mlh1 rad18 strain (AID 175); conditions: S. cerevisiae mlh1 rad18 strain growth inhibition, active compounds read high
Procedure, shortened: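 Inhibition values reflect reduced growth of mutant yeast versus vehicle-treated controls following compound exposure; the mutations affect DNA damage repair.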

[16] = NCI Yeast Anticancer Drug Screen. Data for the rad18 strain (AID 177); conditions: S. cerevisiae rad18 mutant growth inhibition, active compounds read high
Procedure, shortened: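 Steps: expose repair-mutant yeast to compound; measure growth; express as inhibition relative to vehicle control.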

[17] = at 5.0 µM (retest, dose inferred, filed as 0.5)
[18] = at 50.0 µM (retest, dose inferred, filed as 5.0)

Measured: growth inhibition

CCC(C(=O)O)C1=C(c2ccccc2)CCc2ccccc21 (stereo unspecified)
active: [1]; at 11.0 µM 97% | [1]; at 33.0 µM 99% | [1]; at 100.0 µM 98% | [2]; at 11.0 µM 97% | [2]; at 33.0 µM 99% | [2]; at 100.0 µM 94% | [4]; at 11.0 µM 90% | [4]; at 33.0 µM 99% | [4]; at 100.0 µM 80% | [5]; at 11.0 µM 97% | [5]; at 33.0 µM 99% | [5]; [18] 98% | [5]; at 50.0 µM 99.5% | [5]; at 100.0 µM 91% | [6]; at 11.0 µM 95% | [6]; at 33.0 µM 99% | [6]; [18] 99% | [6]; at 50.0 µM 99.5% | [6]; at 100.0 µM 98% | [7]; at 11.0 µM 96% | [7]; at 33.0 µM 99% | [7]; at 100.0 µM 90% | [8]; [18] 99% | [8]; at 50.0 µM 99.5% | [9]; at 11.0 µM 96% | [9]; at 33.0 µM 99% | [9]; at 100.0 µM 92% | [10]; [18] 98% | [10]; at 50.0 µM 98.8% | [11]; at 11.0 µM 93% | [11]; at 33.0 µM 99% | [11]; [18] 97% | [11]; at 50.0 µM 99% | [11]; at 100.0 µM 94% | [12]; at 11.0 µM 96% | [12]; at 33.0 µM 98% | [12]; at 100.0 µM 99% | [13]; at 11.0 µM 96% | [13]; at 33.0 µM 99% | [13]; at 100.0 µM 93% | [14]; at 11.0 µM 97% | [14]; at 33.0 µM 99% | [14]; at 100.0 µM 99% | [15]; [18] 99% | [15]; at 50.0 µM 99.5% | [16]; at 11.0 µM 97% | [16]; at 33.0 µM 99% | [16]; at 100.0 µM 82%
inactive: [1]; at 1.2 µM 10% | [1]; at 3.7 µM 29% | [2]; at 1.2 µM 4% | [2]; at 3.7 µM 20% | [3]; at 1.2 µM 0% | [3]; at 3.7 µM 2% | [3]; at 11.0 µM 7% | [3]; at 33.0 µM 26% | [3]; at 100.0 µM 44% | [4]; at 1.2 µM 7% | [4]; at 3.7 µM 12% | [5]; at 1.2 µM 10% | [5]; at 3.7 µM 30% | [5]; [17] 23% | [6]; at 1.2 µM 9% | [6]; at 3.7 µM 28% | [6]; [17] 11% | [7]; at 1.2 µM 12% | [7]; at 3.7 µM 19% | [8]; [17] 6% | [9]; at 1.2 µM 14% | [9]; at 3.7 µM 23% | [10]; [17] 6% | [11]; at 1.2 µM 6% | [11]; at 3.7 µM 13% | [11]; [17] -2% | [12]; at 1.2 µM 6% | [12]; at 3.7 µM 14% | [13]; at 1.2 µM 9% | [13]; at 3.7 µM 20% | [14]; at 1.2 µM 7% | [14]; at 3.7 µM 24% | [15]; [17] 52% | [16]; at 1.2 µM 8% | [16]; at 3.7 µM 27%

C=C(CN(C)C)C(=O)c1cc(C)ccc1C
active: [1]; at 11.0 µM 85% | [1]; at 33.0 µM 99% | [1]; at 100.0 µM 99% | [2]; at 33.0 µM 98% | [2]; at 100.0 µM 99% | [3]; at 33.0 µM 80% | [3]; at 100.0 µM 98% | [4]; at 11.0 µM 80% | [4]; at 33.0 µM 99% | [4]; at 100.0 µM 99% | [5]; at 11.0 µM 83% | [5]; at 33.0 µM 98% | [5]; [18] 99% | [5]; at 50.0 µM 99.4% | [5]; at 100.0 µM 99% | [6]; at 11.0 µM 86% | [6]; at 33.0 µM 99% | [6]; [18] 99% | [6]; at 50.0 µM 99.4% | [6]; at 100.0 µM 99% | [7]; at 11.0 µM 80% | [7]; at 33.0 µM 99% | [7]; at 100.0 µM 99% | [8]; [18] 99% | [8]; at 50.0 µM 99.5% | [9]; at 33.0 µM 98% | [9]; at 100.0 µM 98% | [10]; [18] 99% | [10]; at 50.0 µM 99.2% | [11]; at 11.0 µM 90% | [11]; at 33.0 µM 99% | [11]; [18] 99% | [11]; at 50.0 µM 98.8% | [11]; at 100.0 µM 99% | [12]; at 11.0 µM 75% | [12]; at 33.0 µM 99% | [12]; at 100.0 µM 99% | [13]; at 11.0 µM 89% | [13]; at 33.0 µM 99% | [13]; at 100.0 µM 99% | [14]; at 11.0 µM 86% | [14]; at 33.0 µM 99% | [14]; at 100.0 µM 99% | [15]; [18] 99% | [15]; at 50.0 µM 99.2% | [16]; at 11.0 µM 86% | [16]; at 33.0 µM 98% | [16]; at 100.0 µM 99%
inactive: [1]; at 1.2 µM 5% | [1]; at 3.7 µM 32% | [2]; at 1.2 µM 8% | [2]; at 3.7 µM 23% | [2]; at 11.0 µM 56% | [3]; at 1.2 µM 1% | [3]; at 3.7 µM 9% | [3]; at 11.0 µM 32% | [4]; at 1.2 µM 2% | [4]; at 3.7 µM 19% | [5]; at 1.2 µM 4% | [5]; at 3.7 µM 23% | [5]; [17] 24% | [6]; at 1.2 µM 17% | [6]; at 3.7 µM 38% | [6]; [17] 5% | [7]; at 1.2 µM 9% | [7]; at 3.7 µM 21% | [8]; [17] 50% | [9]; at 1.2 µM 10% | [9]; at 3.7 µM 22% | [9]; at 11.0 µM 40% | [10]; [17] 7% | [11]; at 1.2 µM 5% | [11]; at 3.7 µM 28% | [11]; [17] 61% | [12]; at 1.2 µM 3% | [12]; at 3.7 µM 16% | [13]; at 1.2 µM 12% | [13]; at 3.7 µM 32% | [14]; at 1.2 µM 16% | [14]; at 3.7 µM 40% | [15]; [17] 61% | [16]; at 1.2 µM 16% | [16]; at 3.7 µM 37%

Source: PubChem BioAssay (NCI)
